From PubChem
Rows were chosen to be rich in hits. Some 2.8% of all compounds tested hit in one or more screens of this group.
MITF TRPM1 inh: reduces MITF-dependent TRPM1 promoter luciferase signal | SK-MEL-5 TRPM1 promoter luciferase, 24 h | AID 488899 | inhibition, % at 12.5 µM | hit rate 0.83% among 330,000;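 active = mean inhibition across replicates of 60% or more, whatever share of single replicates reaches that level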
B2AR ag: activates human beta-2 adrenergic receptor causing internalization; P07550; Am2.2-beta2AR cells, FAP receptor internalization, flow cytometry; response, % (concentration not given with the values); hit rate 0.43% among 340,000; AID 504454;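 active = response above a set limit, near 3 SD of response in nonfluorescent compounds, cut at about 42% in these data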
Target sequence (P07550 whole entry, looked up): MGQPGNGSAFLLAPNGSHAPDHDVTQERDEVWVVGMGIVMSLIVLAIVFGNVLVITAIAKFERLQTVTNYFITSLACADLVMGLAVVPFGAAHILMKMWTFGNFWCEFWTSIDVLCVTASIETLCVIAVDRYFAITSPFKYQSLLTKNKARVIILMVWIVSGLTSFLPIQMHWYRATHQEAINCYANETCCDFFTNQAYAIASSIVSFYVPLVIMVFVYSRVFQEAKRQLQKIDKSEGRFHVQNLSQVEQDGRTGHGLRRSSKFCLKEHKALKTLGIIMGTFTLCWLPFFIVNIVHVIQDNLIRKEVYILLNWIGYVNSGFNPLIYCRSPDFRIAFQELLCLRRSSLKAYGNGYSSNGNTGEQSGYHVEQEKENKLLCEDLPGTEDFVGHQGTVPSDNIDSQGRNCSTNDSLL
CF NFkB inh: cystic fibrosis NF-kB activation inhibition; AID 588850; hit rate 0.86% among 360,000; inhibition, % at 5 µM; KKLEB NF-kB-GFP reporter, PAF-induced, GFP fluorescence overnight;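 active = at least 50% inhibition at 5 µM, scaled per plate between neutral and stimulator controls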;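 also: PAF is a Pseudomonas aeruginosa culture filtrate used as stimulus; plate controls were PAF-stimulated DMSO wells for no effect and unstimulated DMSO wells for full effect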
HIF-2a block: inhibitors of HIF-2a. hit rate 0.72% among 360,000. AID 624352. 786-0 RCC cells HIF-2a reporter, luciferase luminescence, overnight. inhibition, % at 18.8 µM;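 active = inhibition of the luminescence signal of 40% or more relative to plate controls, in a single-dose primary screen at 18.75 µM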
KKLEB tox: reduces viability of KKLEB cystic fibrosis airway cells. KKLEB CF airway cells viability, ATPlite luminescence, overnight; hits give low values; cells stimulated with P. aeruginosa culture filtrate. hit rate 0.36% among 360,000. activity change (cytotoxicity), % at 5 µM;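 active = corrected activity change at or below -50% at 5 µM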
Peg3 promoter: inhibitors of Peg3 promoter; hit rate 1.7% among 360,000; inhibition, % at 20 µM; HeLa PEG-Prom luciferase reporter, luminescence, overnight;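 active = inhibition of at least 50% at 20 µM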
Numbers without * were called inactive; . = not tested or not shown; ! = a repeat was not active.

SMILES	MITF TRPM1 inh	B2AR ag	CF NFkB inh	HIF-2a block	KKLEB tox	Peg3 promoter
O=C1/C(=C\c2cccc([N+](=O)[O-])c2O)SC(=S)N1Cc1ccccc1	20	18	27	-30	-6	56*
O=S1(=O)CC(N2CCN(CC3CC3)CC2)CN1Cc1ccccc1 (stereo unspecified)	.	.	-12	-10	-4	-10
CC(=O)NC(c1ccccc1)c1nc(-c2ccc3ccccc3c2)cs1 (stereo unspecified)	.	.	-9	-242	0	-164
C=CCn1c(=O)/c(=C/c2cc(OC)c(OC)c(OC)c2)s/c1=C(/C#N)c1nc2ccccc2n1C	7	3	5	12	-50*	30
COc1ccc(NC(=O)c2ccc(NC3CC(=O)N(c4ccc(C)cc4C)C3=O)cc2)cc1 (stereo unspecified)	9	-4	50	-2	-56*	17
C/C(=N\NC(=O)C1(C)CC1(Br)Br)c1cccc(NC(=O)c2ccc(C)o2)c1 (stereo unspecified)	6	25	7	-60	0	62*
CC(Oc1ccc(Br)cc1)C(=O)N(Cc1ccccc1)c1c(N)n(Cc2ccccc2)c(=O)[nH]c1=O (stereo unspecified)	.	.	-10	20	7	12
O=C(Nc1cccc(C(F)(F)F)c1)c1ccc2nc(-c3ccco3)c(-c3ccco3)nc2c1	-4	16	1	5	-14	50*
O=C(NCCCNC(=O)c1ccccc1)c1ccccc1	.	6	-10	24	-15	6
O=C(N=Nc1c(O)[nH]c2ccc(Br)cc12)c1ccco1	.	.	-236	-136	21	-119
Cc1cc(N2CCCC2)nc2ccc(NC(=S)NCCCN3CCC(C)CC3)cc12	30	6	-24	18	-1	98*
O=C1N=c2ccccc2=C1c1sc(=S)n(-c2ccc(O)cc2)c1O	19	-3	21	20	-16	20
CCC(=O)Nc1ccc(C(=O)CSc2nc3ccccc3cc2CC)cc1	-12	-8	0	-35	7	2
CCOC1(OCC)OC(c2ccccc2)=C(C#N)C(C=Cc2ccccc2)C1(OCC)OCC (stereo unspecified)	.	.	-2	0	-8	27
Cc1cc(C(=O)COc2cccnc2[N+](=O)[O-])c(C)n1-c1ccccc1F	33	2	-18	50*	1	44
CC(C)COc1ccc(-c2nnc(-c3ccncc3)o2)cc1	-52	-12	-21	-205	7	-262
COc1ccc(O)c(/C=N/Nc2nc(Nc3ccccc3)nc(-n3nc(C)cc3C)n2)c1	-9	21	74*	-156	6	22
O=C(c1ccco1)N1CCN(C(=O)c2ccco2)C1=S	6	-10	15	35	14	92*
COc1cc(Cl)c(C)cc1NC(=O)c1ccccc1NC(=O)CN1CCN(C(C)=O)CC1	.	.	-6	0	5	-14
COc1cc(NC(=O)c2cnc(N)o2)cc(C(=O)Nc2cccc(C(F)(F)F)c2)c1	34	0	-1	-67	1	56*!
Cc1nc(SC(C(N)=O)c2ccccc2)c(C#N)c(C)c1C (stereo unspecified)	.	1	-18	-63	17	-50
COc1ccc(/C=N/Nc2nc(Nc3ccccc3)nc(N3CCCC3)n2)cc1[N+](=O)[O-]	57	-4	-19	-7	7	60*
CC(C)C[C@H]1CNC(=S)N1C[C@H]1CCCN1C[C@H](Cc1ccc(O)cc1)N1C[C@H](Cc2ccc(O)cc2)N(CC2CCCCCC2)C1=S	.	.	71*	-19	-59*	101*
Cc1ccc(OCc2nc3ccccc3n2C(C)C(=O)Nc2c(C)cccc2C)cc1 (stereo unspecified)	.	.	.	-36	.	.
CC[C@@]1(c2ccccc2OC)ON(c2ccccc2C(F)(F)F)C1=O	52	21	59*	14	4	81*
COc1ccc(C(=O)C=Cc2ccc3c(c2)OCO3)cc1OC	.	.	41	-53	-15	-101
COc1ccc(NC(=S)NN(C)C(=S)Nc2ccc(OC)cc2)cc1	13	12	16	-33	-6	2
O=C(CNc1ccccc1)N/N=C/c1ccc([N+](=O)[O-])o1	56	24	-13	1	1	11
COc1ccc(Cn2c3ccc(OC)cc3c3nc4ccccc4nc32)cc1	0	8	-5	14	-13	16
CCOc1ccc(C(=O)Nc2nnc(NC(=S)Nc3ccccc3)s2)cc1	-46	103*	1	-112	-23	-60
